Laboratory results as given in PubChem BioAssay AID1159580 (chemical genetic matrix, 2015).
About 2,000 (36%) of roughly 5,500 compounds were called active. Roughly 18% stayed inconclusive and do not appear here. No stated cut-off is given here; in the data, active means normalized growth mostly below about 0.91 (no sharp cut-off); inconclusive means no clear call, values can overlap the other calls; inactive means mostly above about 0.92. The list shows a part of the results.

Assay: chemical genetic growth profiling, strain panel (AID 1159580);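 further: tested at 20 µM; growth read once vehicle control cultures reached saturation at 30 °C; 1 = growth at the plate median or of vehicle wells; lower values mean less growth of the strain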
Conditions: S. cerevisiae deletion strains, growth OD
[1] = locus YAR019C, strain CDC15, active compounds read low
[2] = locus YBL105C, strain PKC1, active compounds read low
[3] = locus YBR135W, strain CKS1, active compounds read low
[4] = locus YBR136W, strain MEC1, active compounds read low
[5] = locus YBR160W, strain CDC28, active compounds read low
[6] = locus YDL017W, strain CDC7, active compounds read low
[7] = locus YDL028C, strain MPS1, active compounds read low
[8] = locus YDL101C, strain DUN1, active compounds read low
[9] = locus YDL108W, strain KIN28, active compounds read low
[10] = locus YDL132W, strain cdc53, active compounds read low
[11] = locus YDL214C, strain PRR2, active compounds read low
[12] = locus YDR052C, strain DBF4, active compounds read low
[13] = locus YDR054C, strain cdc34, active compounds read low
[14] = locus YDR226W, strain ADK1, active compounds read low
[15] = locus YDR477W, strain SNF1, active compounds read low
[16] = locus YER123W, strain YCK3, active compounds read low
[17] = locus YER133W, strain GLC7, active compounds read low
[18] = locus YFL009W, strain cdc4, active compounds read low
[19] = locus YFL029C, strain CAK1, active compounds read low
[20] = locus YFR003C, strain YPI1, active compounds read low
[21] = locus YFR019W, strain FAB1, active compounds read low
[22] = locus YFR028C, strain CDC14, active compounds read low
[23] = locus YGR040W, strain KSS1, active compounds read low
[24] = locus YGR052W, strain FMP48, active compounds read low
[25] = locus YGR092W, strain DBF2, active compounds read low
[26] = locus YHR030C, strain SLT2, active compounds read low
[27] = locus YHR079C, strain IRE1, active compounds read low
[28] = locus YHR082C, strain KSP1, active compounds read low
[29] = locus YHR205W, strain SCH9, active compounds read low
[30] = locus YIL147C, strain SLN1, active compounds read low
[31] = locus YJL095W, strain BCK1, active compounds read low
[32] = locus YJL128C, strain PBS2, active compounds read low
[33] = locus YJL157C, strain FAR1, active compounds read low
[34] = locus YJR016C, strain ILV3, active compounds read low
[35] = locus YJR066W, strain TOR1 (second series), active compounds read low
[36] = locus YJR066W, strain TOR1, active compounds read low
[37] = locus YKL048C, strain ELM1, active compounds read low
[38] = locus YKL067W, strain YNK1, active compounds read low
[39] = locus YKL101W, strain HSL1, active compounds read low
[40] = locus YKL193C, strain SDS22, active compounds read low
[41] = locus YKL203C, strain TOR2, active compounds read low
[42] = locus YLR113W, strain HOG1, active compounds read low
[43] = locus YLR133W, strain CKI1, active compounds read low
[44] = locus YLR403W, strain SFP1, active compounds read low
[45] = locus YML070W, strain DAK1, active compounds read low
[46] = locus YMR001C, strain CDC5, active compounds read low
[47] = locus YMR205C, strain PFK2 (second series), active compounds read low
[48] = locus YMR277W, strain FCP1, active compounds read low
[49] = locus YNL006W, strain LST8, active compounds read low
[50] = locus YNL020C, strain ARK1, active compounds read low
[51] = locus YNL161W, strain CBK1, active compounds read low
[52] = locus YNL183C, strain NPR1, active compounds read low
[53] = locus YNL207W, strain RIO2, active compounds read low
[54] = locus YNL222W, strain SSU72, active compounds read low
[55] = locus YNL307C, strain MCK1 (second series), active compounds read low
[56] = locus YOL078W, strain AVO1, active compounds read low
[57] = locus YOL136C, strain PFK27, active compounds read low
[58] = locus YOR061W, strain CKA2, active compounds read low
[59] = locus YOR119C, strain RIO1, active compounds read low
[60] = locus YOR231W, strain MKK1, active compounds read low
[61] = locus YOR329C, strain SCD5, active compounds read low
[62] = locus YPL031C, strain PHO85, active compounds read low
[63] = locus YPL153C, strain RAD53, active compounds read low
[64] = locus YPL204W, strain HRR25, active compounds read low
[65] = locus YPL209C, strain IPL1, active compounds read low
[66] = locus YPL256C, strain CLN2, active compounds read low
[67] = locus YPR025C, strain CCL1, active compounds read low
[68] = locus YPR106W, strain ISR1, active compounds read low
[69] = locus YPR111W, strain DBF20, active compounds read low
[70] = strain NNK1, active compounds read low
[71] = strain TSCII, active compounds read low

Measured: normalized growth

O=S(=O)(Nc1cc(-c2cccs2)nn1-c1ccc(I)cc1)c1cccc(F)c1
active: [26] 0.715 | [42] 0.848
inactive: [1] 0.957 | [2] 0.966 | [3] 0.966 | [4] 0.97 | [5] 0.956 | [6] 0.97 | [7] 0.948 | [8] 0.983 | [9] 0.958 | [10] 0.966 | [11] 0.926 | [12] 0.983 | [13] 0.986 | [14] 0.961 | [15] 0.926 | [16] 0.929 | [17] 0.951 | [18] 0.971 | [19] 0.953 | [20] 0.979 | [21] 0.974 | [22] 0.983 | [23] 0.931 | [24] 0.966 | [25] 0.876 | [27] 0.922 | [28] 0.968 | [29] 0.863 | [30] 0.967 | [31] 0.903 | [32] 0.91 | [33] 0.956 | [34] 0.969 | [35] 0.952 | [36] 0.906 | [37] 0.947 | [38] 0.912 | [39] 0.931 | [40] 0.971 | [41] 1.03 | [43] 0.935 | [44] 0.944 | [45] 0.936 | [46] 0.966 | [47] 0.945 | [48] 0.968 | [49] 0.964 | [50] 0.946 | [51] 0.974 | [52] 0.986 | [53] 0.968 | [54] 0.956 | [55] 0.911 | [56] 0.966 | [57] 0.925 | [58] 0.951 | [59] 0.961 | [60] 0.935 | [61] 0.968 | [62] 0.928 | [63] 0.943 | [64] 0.928 | [65] 0.975 | [66] 0.87 | [67] 0.966 | [68] 0.964 | [69] 1.01 | [70] 0.965 | [71] 0.965

COc1ccc(-n2nc(C(F)(F)F)cc2-c2ccc(Cl)cc2)cc1
inactive: locus YAL040C, strain CLN3, active compounds read low 1.09 | locus YCL061C, strain MRC1 (second series), active compounds read low 1.01 | locus YDR363W, strain ESC2, active compounds read low 1.02 | locus YER002W, strain NOP16, active compounds read low 1.03 | locus YGR078C, strain PAC10, active compounds read low 1.01 | locus YMR263W, strain SAP30, active compounds read low 1 | locus YMR307W, strain GAS1, active compounds read low 1.01 | locus YNL175C, strain NOP13, active compounds read low 1.02 | locus YNL197C, strain WHI3, active compounds read low 1.02 | locus YNL224C, strain SQS1, active compounds read low 0.998 | locus YNL322C, strain KRE1, active compounds read low 1.02 | locus YOR083W, strain WHI5 (second series), active compounds read low 1.02 | locus YPL055C, strain LGE1, active compounds read low 1.02 | locus YPL241C, strain CIN2, active compounds read low 1

COc1ccc(-c2cc(NS(=O)(=O)c3cccc(F)c3)n(-c3ccc(Cl)c(Cl)c3)n2)cc1
active: [26] 0.635 | [42] 0.811 | [66] 0.828
inactive: [1] 0.961 | [2] 0.971 | [3] 0.977 | [4] 0.965 | [5] 0.963 | [6] 0.97 | [7] 0.945 | [8] 0.979 | [9] 0.975 | [10] 0.977 | [11] 0.92 | [12] 0.984 | [13] 0.966 | [14] 0.961 | [15] 0.903 | [16] 0.908 | [17] 0.94 | [18] 0.947 | [19] 0.961 | [20] 0.98 | [21] 0.931 | [22] 0.965 | [23] 0.894 | [24] 0.954 | [25] 0.838 | [27] 0.888 | [28] 0.873 | [29] 0.856 | [30] 0.959 | [31] 0.888 | [32] 0.921 | [33] 0.939 | [34] 0.972 | [35] 0.922 | [36] 0.87 | [37] 0.929 | [38] 0.91 | [39] 0.87 | [40] 0.968 | [41] 0.995 | [43] 0.912 | [44] 0.924 | [45] 0.906 | [46] 0.956 | [47] 0.937 | [48] 0.947 | [49] 0.966 | [50] 0.89 | [51] 0.971 | [52] 0.956 | [53] 0.973 | [54] 0.958 | [55] 0.839 | [56] 0.976 | [57] 0.887 | [58] 0.87 | [59] 0.944 | [60] 0.873 | [61] 0.967 | [62] 0.913 | [63] 0.915 | [64] 0.905 | [65] 0.97 | [67] 0.966 | [68] 0.963 | [69] 0.942 | [70] 0.961 | [71] 0.962

O=S(=O)(Nc1ccc(-n2nc(C(F)(F)F)cc2-c2cccs2)cc1)c1ccc(F)cc1
inactive: [1] 0.993 | [2] 0.979 | [3] 0.997 | [4] 0.991 | [5] 0.998 | [6] 0.99 | [7] 0.995 | [8] 0.993 | [9] 1 | [10] 0.989 | [11] 0.986 | [12] 0.98 | [13] 0.982 | [14] 0.996 | [15] 0.991 | [16] 0.979 | [17] 0.973 | [18] 0.991 | [19] 0.994 | [20] 0.99 | [21] 0.985 | [22] 0.997 | [23] 0.987 | [24] 1.04 | [25] 0.99 | [26] 1.01 | [27] 0.993 | [28] 1.06 | [29] 0.983 | [30] 0.99 | [31] 1.04 | [32] 0.951 | [33] 0.979 | [34] 0.999 | [35] 0.956 | [36] 1.04 | [37] 0.991 | [38] 0.991 | [39] 0.995 | [40] 0.986 | [41] 1.04 | [42] 0.938 | [43] 0.983 | [44] 0.972 | [45] 0.992 | [46] 0.989 | [47] 0.995 | [48] 0.992 | [49] 0.991 | [50] 0.987 | [51] 0.989 | [52] 1.02 | [53] 0.993 | [54] 0.99 | [55] 0.996 | [56] 0.994 | [57] 0.973 | [58] 0.998 | [59] 1.05 | [60] 0.974 | [61] 0.988 | [62] 0.986 | [63] 0.997 | [64] 0.966 | [65] 0.988 | [66] 0.94 | [67] 0.993 | [68] 0.978 | [69] 0.974 | [70] 0.975 | [71] 0.995
